Eya2 phos inh – blocks the phosphatase activity of human Eya2. O00167. recombinant Eya2, OMFP fluorescence dephosphorylation (OMFP is methylfluorescein phosphate). Potency, µM (titrated, usually from 76.9 µM), without a hit: top-dose activity, negative = inhibition, most hits filed as inhibitors. 0.006% of 330,000 active. AID 488837
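Eya2 (0.2 uM) preincubated 10 min at ambient with compound, then OMFP substrate added at 50 uM; 10 min reaction in 50 mM HEPES pH 7.5, 50 mM NaCl, 5 uM MgCl2, 0.05% BSA, 1 mM DTT. Fluorescence read at Ex 485/Em 525 nm.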
GALK inh – blocks human galactokinase activity; 0.007% of 270,000 active; Potency, µM (top dose mostly 57.5 µM), inactives show at the top dose activity change, negative = inhibition, actives largely listed as inhibitors; Purified GALK, Kinase-Glo residual ATP luminescence; P51570; AID 1868
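ATP-depletion format; final 35 uM ATP, 100 uM D-galactose, 5 nM enzyme; pH 8.0 HEPES/Mg2+ buffer; 60 min RT; luminescence read 10 min after detection reagent.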
USP2a block – blocks human ubiquitin-specific protease USP2a; USP2 core, Ub-CHOP2 coupled fluorogenic reporter, 485/531; O75604; Potency, µM (series often up to 38.3 µM), for the others: at the highest dose activity change, negative = inhibition, usual class: inhibitors; 0.01% of 330,000 active;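 further: plate controls were DMSO wells for no effect and full inhibition by NEM control for full effect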
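Deubiquitinase activity read as fluorescence (485/531 nm) after Ub-CHOP2 cleavage activates the enterokinase reporter on its substrate; USP2 core 10nM, Ub-CHOP2 and substrate 25nM each, 30min compound preincubation then 60min RT; data normalized to NEM, curves fitted.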
TrxR1 substrate – is turned over as a substrate by rat TrxR1 | O89049 | purified TrxR1 substrate turnover, NADPH consumption readout | Potency, µM (doses to about 114 µM), inactives show at the highest dose activity change, negative = substrate turnover | 0.01% of 390,000 active | AID 588456; further: nearly all actives have a fitted effect of over 50% in size
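Rat TrxR1, dispensed at 90 nM, was prereduced with 400 uM NADPH (final) for 5 min at ~22 deg C, then incubated with compound 15 min before 400 uM selenite. A first-read NADPH fluorescence drop versus no-compound background flagged substrates.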
RGS4 inh – blocks human RGS4-accelerated GTP hydrolysis; P49798; Transcreener GDP fluorescence polarization, RGS4-accelerated GTP hydrolysis; Potency, µM (series often up to 114 µM), for the others: at the top dose activity change, negative = inhibition, most hits filed as inhibitors; 0.039% of 390,000 active; further: nearly all actives have a fitted effect of over 75% in size
Target sequence (P49798 whole entry, looked up): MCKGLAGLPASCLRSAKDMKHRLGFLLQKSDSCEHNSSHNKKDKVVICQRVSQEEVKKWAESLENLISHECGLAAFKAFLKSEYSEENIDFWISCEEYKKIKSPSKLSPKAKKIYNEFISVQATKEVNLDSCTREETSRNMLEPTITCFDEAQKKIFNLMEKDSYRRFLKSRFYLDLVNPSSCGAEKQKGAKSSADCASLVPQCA
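MLSMR compounds (23 nl, pin-transferred) preincubated 10 min at room temperature with a 500nM (2x) first reagent, then RGS4 at 900nM (2x) plus Transcreener GDP mix added; fluorescence polarization (620/688 nm) read before and after 90 min at 30 °C.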
TrxR1 inh – rat TrxR1 inhibition | O89049 | recombinant rTrxR1, NADPH fluorescence consumption, selenite substrate | Potency, µM (highest dose often 114 µM), for inactives: top-dose activity change, negative = inhibition, most hits filed as inhibitors | 1% of 390,000 active; further: nearly all actives have a fitted effect of over 65% in size
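Rat TrxR1 (90 nM in the dispensed reagent) was pre-reduced with 400 uM NADPH for 5 min at room temperature, then incubated with compound for 15 min. After 400 uM selenite was added, NADPH fluorescence (Ex 340/Em 450 nm) was followed for 8 min.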
Active calls of the source: *; ? = inconclusive; . = no result shown; [ ] = remark or other dose. A selection: hits, their analogues and other compounds. The true share with any hit is near 1%. The call rests on the fitted dose curve; in most records, active means well fitted curve in the direction sought with a large enough effect; inconclusive means small, poorly fitted or top-dose-only effect, or another doubt; inactive means no such curve, though single readings can be large; an effect the other way counts as inactive or inconclusive. Unless noted, on the % scale 0 is the no-effect control and ±100 the full control effect; potency means the concentration at half of the fitted maximal effect.

SMILES | Eya2 phos inh | GALK inh | USP2a block | TrxR1 substrate | RGS4 inh | TrxR1 inh
CCCc1nc([N+](=O)[O-])c(S(=O)(=O)c2ccccc2)n1CC(C)C | -5% | . | 1% | -3% | 8% | 2.8µM*
COc1cc2c(C(=O)NCc3ccc(C)o3)cn(CC(C)C)c(=O)c2cc1OC | 0% | . | 5% | -9% | 2% | 20µM*
CC[N+](C)(C)c1ccc(/C=C/c2ccnc3ccccc23)cc1 | . | . | . | -3% | . | -3%
COc1cccc(/C=C/c2ccnc3ccccc23)c1OC | . | . | . | 13% | . | 19%
CN(C)c1ccc(NC(=O)CSc2nnc(-c3ccco3)c(-c3ccco3)n2)cc1 | -12% | 0% | 1% | -10% | -42% | -27%
O=C(CCl)Nc1cc(SCC(O)CO)cc([N+](=O)[O-])c1 (stereo not drawn) | 1% | -3% | 2% | 3% | -29% | 5.6µM*
COc1ccccc1N1CCN(C(c2ccc(N(C)C)cc2)c2nnnn2CCc2ccccc2)CC1 (stereo not drawn) | -4% | -4% | 1% | -5% | -29% | 3.2µM*
Cc1ccc(NC2=C(Cl)C(=O)OC2NC(=O)c2ccccc2)cc1 (stereo not drawn) | -1% | 1% | 1% | -4% | 9%[56.9 µM] | -2%
COc1ccc(/C(O)=C2/C(=O)C(=O)N(CCN(C)C)C2c2ccccn2)cc1OC (stereo not drawn) | 8% | -1% | 1% | 4%[57.1 µM] | -7% | -23%[57.1 µM]
O=C1C(=O)N(CCN2CCOCC2)C(c2ccccn2)/C1=C(/O)c1ccccc1 (stereo not drawn) | 13% | -1% | 11% | -5% | -32% | 18µM*
CS/C(=C\[N+](=O)[O-])Nc1ccccc1 | . | -3% | . | 12%[57.1 µM] | -8% | 1.3µM*
Cc1ccc(S(=O)(=O)N2CCN(c3nc(C(N)=O)nc4ccccc34)CC2)cc1 | . | . | . | 1% | -7% | 9%
Cc1ccc(NC(=O)c2ccc(-n3cccn3)c([N+](=O)[O-])c2)cc1 | 7% | -7% | -1% | -4% | -3% | -28%
O=C(O)c1cc(Nc2cc(Cl)c3nonc3c2[N+](=O)[O-])ccc1O | -9% | -2% | -11% | -21% | -86% | 1.8µM*
CC(C)(C)n1ncc2c(=O)n(Cc3c(F)ccc(Cl)c3Cl)cnc21 | . | . | . | 4% | . | 21%
COc1ccccc1NC(CC(=O)c1ccccc1)C(=O)OCC(=O)c1ccc(C)c(C)c1 (stereo not drawn) | -6% | -2% | 0% | -8% | ? | 45µM*
CCOC(=O)c1cnc2c(Cl)cc(Cl)cc2c1NCCCN1CCOCC1 | 6% | 1% | 2% | 5% | 4% | 16µM*
COc1ccc(N2C(=O)CC(Sc3n[nH]c(-c4cccc(C)c4)n3)C2=O)cc1 (stereo not drawn) | -5% | 4% | -5% | 18%[57.1 µM] | ? | ?
CCn1c(SCC(=O)NCc2ccco2)nnc1-c1cccs1 | -3% | 0% | 0% | 3% | -10% | 14µM*
Cc1cccc(NC(=O)CNC(=O)Cn2ncc(Cl)c(Cl)c2=O)c1C | -3% | . | 2% | 15%[57.1 µM] | -10% | -44%[57.1 µM]
CC(=O)NCc1ccc(C(=O)CSc2nnc(-c3ccncc3)n2Cc2ccccc2)o1 | 9% | -1% | -1% | -1% | -36%[56.9 µM] | 16µM*
O=C(/C=C/c1ccco1)NC1CCCC1 | ? | 0% | 1% | 12%[57.1 µM] | -11% | -77%
COC(=O)[C@@H]1[C@@H](C#N)C2(c3ccccc3-c3ccccc32)N(c2ccc(Cl)cc2)N1C#N | 2% | -4% | 0% | -4% | ? | 7.9µM*
CCS(=O)(=O)c1ncc(Cl)c(C(=O)Nc2ccc(S(=O)(=O)N3CCC(C)CC3)cc2)n1 | 4% | 0% | 5% | -1% | ? | 8.9µM*
CCc1cc2ccc(C)cc2nc1SCC(=O)N1CCN(C(=O)c2ccco2)CC1 | -27% | 0% | 1% | 4% | ? | 4µM*
Cc1ccc(Sc2c([N+](=O)[O-])c(=O)n(C)c3ccccc23)cc1 | 0% | -5% | 0% | 1% | -22% | 2µM*
